Screening data: PubChem, The Scripps Research Institute Molecular Screening Center
UHRF1 binding = blocks human UHRF1 binding to methylated DNA; 370,000 tested, 0.75% active; AID 687016; UHRF1 binding to methylated oligo, TR-FRET; inhibition, % at 4.4 µM;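 note: UHRF1 SRA domain binding a hemimethylated CpG hairpin DNA probe; 0% = median of test compound wells and 100% = reference inhibitor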
PLCg1 inh = inhibitors of human phospholipase C gamma1; purified PLC-gamma1, fluorogenic substrate, fluorescence; P19174; inhibition, % at 12.2 µM; 370,000 tested, 0.84% active; in the data active = inhibition above about 9.5%
PLCb3 inh = blocks human PLC-beta3 enzyme activity | Q01970 | Purified PLC-beta3, fluorogenic substrate, fluorescence | inhibition, % at 12.2 µM | 370,000 tested, 0.18% active | AID 720704; in the data active = inhibition above about 11%;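 note: 0% = median of compound wells on plate and 100% = full blocker control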
LEDGF integ inh = blocks HIV-1 LEDGF/p75-dependent DNA integration. 370,000 tested, 0.64% active. inhibition, % at 3.7 µM. TR-FRET IN-LEDGF/p75 DNA integration, Eu/Cy5;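 active = inhibition above the screen-wide mean plus 3 SD, cut at about 13% in these data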;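 note: signal is the Cy5 over europium emission ratio at 671 and 618 nm; 0% = plate median of compound wells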
MBD2 inh = MBD2-methylated oligo binding inhibition; Q9UBB5; TR-FRET, MBD2 binding to methylated oligonucleotide; inhibition, % at 4.4 µM; 370,000 tested, 0.31% active; in the data active = inhibition above about 13%
UHRF1 ctr MBD2 = inhibits human UHRF1 binding to methylated oligonucleotide, MBD2 counter-screen; 1,000 tested, 25% active; shares compounds with MBD2 inh; inhibition, % at 4.4 µM; TR-FRET;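 note: UHRF1 SRA domain binding a labeled hemimethylated CpG hairpin DNA; 0% = vehicle only and 100% = reference inhibitor with vehicle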
MBD2 DBD conf = confirmation of human MBD2-DBD methylated oligonucleotide binding inhibitors | shares compounds with MBD2 inh | TR-FRET MBD2-DBD binding to methylated oligonucleotide | inhibition, % at 4.4 µM | 1,000 tested, 26% active; in the data active = inhibition above about 14%
Starred values were filed as active, the others as inactive; i = inactive; x = no result given. In the library only some 2.3% were active in any assay of this set; here they are far more common. Cut-off read from the data, not from the text of the source, unless noted: active = inhibition above about 21%; inactive = the rest.

SMILES | UHRF1 binding | PLCg1 inh | PLCb3 inh | LEDGF integ inh | MBD2 inh | UHRF1 ctr MBD2 | MBD2 DBD conf
COc1ccc(-n2nnnc2-c2ccc(S(C)(=O)=O)cc2Cl)cc1 | 24* | -2 | -8 | 5 | 13* | 1 | 5
Cc1ccc(N2CSC3=C(C#N)C(c4cccs4)CC(=O)N3C2)cc1 (configuration not stated) | -3 | -15 | -16 | 6 | 1 | x | x
O=C(O)CSc1ncn[nH]1 | 15 | 0 | -3 | 3 | 13* | 7 | 1
COC(=O)[C@]12C[C@H](CC(=O)N3CCCCC3)C(=O)N(Cc3cccc4ccccc34)C1=C[C@H](C(C)C)O[C@@H]2C1CC1 | 0 | 0 | 2 | 2 | -1 | x | x
Cc1cc(N2Cc3ccccc3C2)ccc1C=O | -2 | 8 | -9 | 9 | -10 | x | x
Nn1c(SCC(=O)Nc2ccccc2-c2ccccc2)nnc1-c1n[nH]c2c1CCC2 | 2 | 2 | 4 | 2 | -1 | x | x
C[C@H](CCCCC1(C)OCCO1)CCC(=O)N(c1ccccc1)c1ccccc1 | 1 | 1 | 0 | -1 | 0 | x | x
Cc1ccc(NC2CCCN(C(=O)c3cn4cc(Cl)ccc4n3)C2)cc1C (configuration not stated) | -4 | 5 | -6 | 2 | 2 | x | x
COc1ccc(NC(=O)c2nn(C)cc2[N+](=O)[O-])cc1 | 4 | 2 | -1 | 2 | 1 | x | x
COc1cc2cc(C(=O)N(C)C3CCS(=O)(=O)C3)[nH]c2cc1OC (configuration not stated) | 2 | -175 | -244 | 2 | 15* | 6 | 1
O=S1(=O)c2c(NCc3ccco3)cccc2Oc2ccccc2CN1Cc1cn(Cc2ccc(C(F)(F)F)cc2)nn1 | 2 | -29 | -50 | -2 | 0 | x | x
CCOC(=O)[C@@]12CCCC3=C1N(CCC3)C(=O)[C@H]2CC(=O)NCC1CCCCC1 | 1 | 1 | -5 | -2 | 5 | x | x
C[N+](=O)C1C(=O)Nc2ccccc21 (configuration not stated) | -3 | 4 | 0 | -1 | 101* | 3 | -3
CCOC(=O)c1c[nH]c(=S)n(-c2ccccc2)c1=O | -1 | 5 | 4 | 0 | 37* | 1 | 3
Cc1ccccc1NC1=CC(=O)CC(C)(C)C1 | 6 | 1 | 0 | 1 | 7 | x | x
CCOC(=O)[C@@H]1CCNC[C@@H]1c1ccccc1 | 0 | 1 | -1 | -2 | 1 | x | x
COc1cccc2c1C(=O)C=C(C)C2=O | 0 | -31 | -25 | -3 | 2 | x | x
O=C(CN1CCCc2ccccc21)NCc1ccccc1F | -3 | -8 | -10 | 0 | 3 | x | x
CCCOc1ccc(/C=N/Nc2ccccn2)cc1OC | 2 | -4 | -14 | -3 | 1 | x | x
CCCCCC(=O)Nc1cc(S(=O)(=O)O)cc2cc(S(=O)(=O)O)cc(O)c12 | 99* | -45 | -108 | 91* | 97* | 103* | 113*
CCCC1CCC2(CC1)CCC2OC(=S)Nc1ccccc1 (configuration not stated) | 0 | 0 | 1 | -3 | 3 | x | x
COC(=O)C1=C(C)N(C)C(=O)/C1=C\c1cccs1 | 0 | 0 | 2 | 2 | -4 | x | x
CC(=O)NC(Cc1ccc2c(c1)OCO2)C(=O)N1CCCN(C(C)=O)CC1 (configuration not stated) | 2 | 5 | 0 | 2 | -3 | x | x
COc1ccc(NC(=O)CN(C)C(=O)c2cccc(-n3cccc3)c2)cc1 | 58* | -1 | -2 | 5 | 33* | 43* | 38*
COc1ccc(C(CC(=O)N2CCOCC2)C(C)C)cc1 (configuration not stated) | 23* | 1 | 3 | 7 | 15* | 7 | 3
SMILES | UHRF1 binding | PLCg1 inh | PLCb3 inh | LEDGF integ inh | MBD2 inh | UHRF1 ctr MBD2 | MBD2 DBD conf
CC1(C)CC(=O)C=C(NC2=CC3OC(c4ccccc4)OCC3OC2=O)C1 (configuration not stated) | 22* | -34 | -33 | -2 | 0 | x | x
COc1cc(/C=C(\C#N)C(=O)N2CCOCC2)ccc1OCc1ccccc1 | 3 | 2 | 2 | -5 | 5 | x | x
COC(=O)[C@]12C[C@H](CC(=O)NCC34CC5CC(CC(C5)C3)C4)C(=O)N(Cc3cccc4ccccc34)C1=C[C@H](COCc1ccccc1)O[C@@H]2C | 0 | -1 | -2 | 1 | 2 | x | x
C[N+]1(C)[C@H]2CC[C@H]1CC(OC(=O)C(O)c1ccccc1)C2 (some centres not stated) | 1 | 2 | -3 | -1 | 2 | x | x
CC1(C(=O)NS(=O)(=O)c2ccc(F)cc2F)CCN1C(=O)CCc1ccc(Cl)cc1Cl (configuration not stated) | 17 | -3 | -9 | 1 | 26* | 8 | 1
O=C(COC(=O)CCCNC(=O)c1ccc(Cl)cc1)Nc1ccc(Br)cc1 | 23* | -1 | 1 | 3 | 13* | 2 | 2
CC(=O)Nc1cccc(N(C)C)c1 | 1 | -2 | 0 | 4 | -6 | x | x
COc1c(C)cccc1C(=O)Nc1ccc(N2CCN(C(=O)c3ccccc3C)CC2)cc1 | 27* | -6 | -12 | -3 | 3 | x | x
CCn1cc(C(=O)OC)c(=O)c2cc(S(=O)(=O)N(C)C3CCCCC3)ccc21 | 4 | -2 | -4 | -3 | 5 | x | x
COCC1CCN(C(=O)c2ccc(OC3CCN(Cc4ccccn4)CC3)cc2)C1 (configuration not stated) | 1 | 2 | -5 | -5 | -1 | x | x
Oc1ccc(/C=N/N2CCN(c3ccccn3)CC2)cc1 | -2 | 1 | -4 | 1 | -2 | x | x
CCOc1ccc(CCN2C(=O)C(=O)N([C@@H](CC(C)C)CN3CCC[C@H]3CN3C(=O)C(=O)NC[C@@H]3CC(C)C)C[C@@H]2Cc2ccc(O)cc2)cc1 | 22* | 3 | 5 | 2 | 16* | 4 | 5
CCN(CC)C(=O)CC[C@H]1CC[C@]2(CCCN(Cc3ccccn3)C2)O1 | -2 | 0 | 4 | 4 | 2 | x | x
CC1CCC2(CC1)CCC2NCc1ccc(Br)cc1 (configuration not stated) | -1 | 2 | 7 | 1 | -2 | x | x
CCOC(=O)C(C(=O)NCc1ccc(F)cc1)c1ncc(C(F)(F)F)cc1Cl (configuration not stated) | -2 | -1 | 0 | -2 | 3 | x | x
COc1ccc(Cc2nnc(NC(=O)CS(=O)(=O)c3ccc(C)cc3)s2)cc1OC | -2 | 1 | -7 | 0 | 22* | 8 | 1
CCCCCCOC(=O)Cc1c(C)nc(-c2ccccc2)[nH]c1=O | 15 | -2 | 1 | -4 | 13* | 3 | 2
